This is a sample that favours compounds with a hit; in the whole collection about 2.8% have one here.
SENP8 block-1: human SENP8 protease inhibitors, primary screen, biochemical, fluorescence, Nedd8 protein substrate, uHTS; Sentrin-specific protease 8 (Homo sapiens), Q96LD8; 0.64% of 360,000 active; recombinant SENP8; inhibition, % at 20 µM; in the data active means inhibition mostly above about 40%, no sharp cut-off; inactive means mostly below about 27%
Target sequence (Q96LD8 whole entry, looked up): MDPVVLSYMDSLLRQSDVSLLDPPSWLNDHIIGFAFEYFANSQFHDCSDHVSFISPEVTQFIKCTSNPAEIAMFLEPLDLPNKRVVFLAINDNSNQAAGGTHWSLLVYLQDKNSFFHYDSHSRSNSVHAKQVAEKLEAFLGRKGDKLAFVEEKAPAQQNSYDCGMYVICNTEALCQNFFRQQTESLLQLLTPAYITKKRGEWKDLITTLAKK
SENP6 block: SENP6 protease inhibitors, primary screen, biochemical, luminescence, uHTS; Sentrin-specific protease 6 (Homo sapiens), Q9GZR1; Recombinant SENP6 catalytic domain, aminoluciferin luminescence; inhibition, % at 10 µM; 1.8% of 330,000 active; AID 2599, 2010;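 active means inhibition above about 50% at the single tested dose, limit read from the data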;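 further: plate controls were DMSO wells with enzyme for no effect and DMSO wells lacking enzyme for full effect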
HSP90 inh: HSP90 inhibitors, primary screen, cell lysate, luminescence; Rabbit reticulocyte lysate, luciferase refolding luminescence, 3 h; inhibition, % at 5.6 µM; 0.91% of 290,000 active; AID 1789, 2009;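 active means inhibition above the screen-wide mean plus 3 SD, computed separately per campaign, cut at about 16% in these data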;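 further: 0% = DMSO wells and 100% = 60 µM geldanamycin wells; inhibitors lower the luminescence because luciferase stays unfolded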
SENP8 block-2: SENP8 protease inhibitors, primary screen, biochemical, luminescence. 1.2% of 330,000 active. purified SENP8, Z-RLRGG-aminoluciferin cleavage. Sentrin-specific protease 8 (Homo sapiens), Q96LD8. inhibition, % at 10 µM. AID 2540, 2010; in the data active means inhibition above about 50%
SENP7 inh: SENP7 protease inhibitors, primary screen, biochemical, luminescence, uHTS. inhibition, % at 5 µM. Sentrin-specific protease 7 (Homo sapiens), Q9BQF6. 1.5% of 330,000 active. recombinant SENP7, Z-RLRGG-aminoluciferin luminescence, 40 min;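 active means inhibition above about 50% at the single test dose, limit read from the data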;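 further: plate controls were DMSO with enzyme for no effect and no enzyme buffer wells for full effect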
Target sequence (Q9BQF6 706-1050 limits assumed): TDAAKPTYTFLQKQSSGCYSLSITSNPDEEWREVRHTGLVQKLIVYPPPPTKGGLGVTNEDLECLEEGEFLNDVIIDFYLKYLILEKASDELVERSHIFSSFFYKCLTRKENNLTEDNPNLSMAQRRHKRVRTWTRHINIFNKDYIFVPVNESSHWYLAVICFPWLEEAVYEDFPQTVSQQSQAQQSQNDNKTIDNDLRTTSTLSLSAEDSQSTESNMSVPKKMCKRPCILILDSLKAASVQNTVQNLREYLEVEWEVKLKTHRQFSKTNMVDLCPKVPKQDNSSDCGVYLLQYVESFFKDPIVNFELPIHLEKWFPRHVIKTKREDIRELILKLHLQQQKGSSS
The depositor's hits bear a star; i = inactive; nt = no result given.

SMILES	SENP8 block-1	SENP6 block	HSP90 inh	SENP8 block-2	SENP7 inh
Cc1ccc(C(=O)Nc2ccc(O)cc2C(=O)O)cc1C	18	46	1	25	24
COc1ccc2nc(N=Nc3ccc(N(C)C)cc3)sc2c1	33	nt	26*	nt	nt
NNc1nc2c(Cl)c(Cl)ccc2s1	8	8	-1	-6	7
CCN(CC)CCNC(=O)c1ccccc1N	-438	-3	1	-6	8
O=C(c1ccc2nc(N3CCCCC3)sc2c1)N1CCN(Cc2ccc3c(c2)OCO3)CC1	-2	-7	31*	-2	2
NC(=S)N/N=C/c1coc2ccc(O)cc2c1=O	1	-5	1	-11	3
Cc1cc(C(=O)Nc2ccon2)c(C)o1	1	-39	1	-10	-9
Cc1cc(Nc2nc(Cl)c(Cl)cc2Cl)n(-c2ccccc2)n1	-6	-2	26*	2	4
Cc1ccc(-n2c(C)cc(C(=O)Cn3nc(C(=O)O)c4ccccc4c3=O)c2C)cc1	19	-2	4	-14	-4
O=C(NCCc1ccc(Cl)cc1)c1cc(S(=O)(=O)N2CCCCC2)c[nH]1	9	-3	38*	-3	18
N/C(=N\N=C\c1ccc(Br)o1)c1nonc1N	17	48	2	31	36
COc1ccccc1C(=O)N1CCN(c2cccc(C(F)(F)F)c2)CC1	3	1	-3	12	-5
O=C1NN(c2ccccc2)C(=O)/C1=C/c1ccc(Sc2ccc(Cl)cc2)o1	19	10	7	8	-1
COc1ccccc1OCCCOc1cccc(/C=C2\SC(=O)NC2=O)c1	12	-14	9	-16	12
CCNS(=O)(=O)c1ccc(NC(=O)c2c(-c3ccccc3)noc2C)cc1	11	-10	0	1	5
COC(=O)c1nc(NC(=S)NC(=O)c2cccs2)sc1C	1	15	-6	17	27
Oc1ccccc1CNc1cccc2cccnc12	22	91*	3	79*	66*
Cc1[nH]n(-c2ccc([N+](=O)[O-])cc2)c(=O)c1C=NCCc1c[nH]c2ccccc12	20	39	1	6	17
CCN(CC)c1ccc(NC(=O)CSc2ccsc2[N+](=O)[O-])c(C)c1	46*	7	3	3	6
NS(=O)(=O)c1ccc(N=Nc2ccc(=O)[nH]c2O)cc1	64*	nt	6	nt	nt
O=C1c2ccccc2C(=O)c2c(/C=C/N3CCCCC3)ccnc21	64*	nt	nt	nt	nt
CCOC(=O)c1[nH]c(C)c(C(=O)Nc2ccc3c(c2)OCCO3)c1C	30	4	0	0	5
N#C/C(=C\c1ccc(O)c(O)c1)C(=O)c1ccc(O)c(O)c1	11	83*	nt	81*	45
O=C(Nc1cccc(N=Cc2cc(Cl)cc(Br)c2O)c1)c1ccco1	-56	9	4	3	9
Cc1cc(C(=O)N/N=C/c2cc(N=Nc3ccccc3)ccc2O)n[nH]1	41*	nt	1	nt	nt
SMILES	SENP8 block-1	SENP6 block	HSP90 inh	SENP8 block-2	SENP7 inh
CCC(=Nc1ccc(N)cc1)C1=C(O)C(C(=O)OC)C(C)(C)CC1=O (stereo unspecified)	70*	35	5	11	16
COC(=O)c1ccc2c(=O)n3c(nc2c1)SCC(c1ccccc1)=N3	-14	-20	2	-9	-5
C=CCc1cccc2cc(C(=O)Nc3cccc(C(=O)O)c3)c(=O)oc12	nt	55*	-3	21	25
COc1ccc(NC(C)c2cc(Cl)ccc2O)cc1 (stereo unspecified)	47*	-12	-3	-6	-5
CC(C)C(=O)Nc1ccc2oc(-c3cc(F)c(F)cc3Cl)nc2c1	-273	-7	-4	-10	-17
c1ccc(-c2csc(Nc3ncccn3)n2)cc1	16	37	2	13	75*
O=C(Nc1sc2c(c1C(=O)O)CCC2)c1cccs1	-73	90*	0	92*	44
O=C1Nc2ccccc2N2CCCC12 (stereo unspecified)	nt	68*	-1	24	13
CCCCn1c(N)c(N(CCOC)C(=O)COC(=O)c2cc(CCC)c(C)s2)c(=O)[nH]c1=O	-2	-11	nt	-8	12
Cc1nc(C(=O)NNC(=O)c2ccccc2Cl)c(C(F)(F)F)o1	11	3	2	1	0
CCOc1ccc(NC(=O)c2cc3ccccc3cc2O)cc1	-26	45	1	23	68*
COc1ccc(OC)c(/C=N\NC(=O)c2ccc(COc3ccc(C)cc3[N+](=O)[O-])o2)c1	-475	-16	nt	3	0
CCOC(=O)c1c2c(n(C)c1C)C(=O)C(=O)c1ccc(Br)cc1-2	114*	94*	0	93*	97*
N=C1C=CC=C2C1=NC1(CCCCC1)N2O	36*	11	1	10	1
CC(C)n1cc(/C=C2/NC(=O)NC2=O)c2ccccc21	-95	5	10	6	3
CCOc1cc(C(c2c(C)[nH][nH]c2=O)c2c(C)[nH][nH]c2=O)ccc1OCc1ccc([N+](=O)[O-])cc1	37*	7	2	-1	9
Cc1cccnc1Nc1nc(-c2ccccn2)cs1	-9	81*	10	75*	77*
O=C(Nc1ccc(Cl)cn1)c1ccc2ccccc2n1	16	-15	-4	-8	35
N#C/C(=C\Nc1ccc2c(c1)OCCO2)c1nc(-c2ccccc2)cs1	-51	-5	-1	-4	-12
Cc1cccc2nc(COc3ccc(-c4ccccc4)cc3)cn12	nt	94*	1	92*	95*
CC(=O)Nc1ccc(-c2cc3ccccc3o2)cc1	-253	49	6	10	51*
CC(C)n1c(CNC(=O)c2ccccc2)nc2ccccc21	4	-9	0	-4	-6
Cc1ccc(S(=O)(=O)NCc2ccccc2)cc1C(=O)NCC(C)(C)N1CCOCC1	24	-9	nt	-7	3
O=C(NCCc1csc(-c2ccccc2)n1)c1c(F)cccc1F	-2	-13	41*	0	-1
CCC(=O)Nc1ccc(C(=O)NNC(=O)c2cccs2)cc1	10	-11	-9	3	6
O=C(CNC(=O)C1COc2ccccc2O1)Nc1cc(Cl)ccc1Cl (stereo unspecified)	-6	1	nt	0	0
O=C(Nc1ccccc1Cl)c1ccc(C(=O)Nc2ccccc2Cl)cc1	-104	nt	nt	nt	nt
Cc1ccc(NC(=O)Nc2cccc(Cl)c2)c(C(=O)O)c1	-367	45	-1	73*	69*
COc1cc2oc3ccccc3c(=O)c2cc1OC	-206	-3	-4	11	2

Source: PubChem
